Source: PubChem BioAssay
Only a selection was taken, and hits are over-represented in it overall.
Shiga toxin inh – inhibitors of Shiga toxin in Vero cells | inhibition, % at 38.7 µM | Vero cells, Shiga toxin protein synthesis inhibition reporter | hit rate 9.2% among 290,000 | AID 2315; in the data active = inhibition mostly above about 28%, no sharp cut-off; inactive = mostly below about 43%; also: 0% is about no effect
Tb PYK inh – blocks Trypanosoma brucei pyruvate kinase; TbPYK enzyme, Kinase-Glo Plus ATP luminescence, 45 min; hit rate 0.12% among 410,000; Potency, µM (titrated, usually from 76.8 µM), for inactives: at the top dose activity, negative = inhibition, actives largely listed as inhibitors; Q57TT1; also: potency is read from the fitted curve at half-maximal effect; % is scaled to controls: 0 for no effect and ±100 for the full control effect; nearly all actives have a fitted effect of over 50% in size
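T. brucei PYK with substrate was exposed to pin-transferred compounds across a concentration series, then started with 130 uM ADP (final). After 45 min at room temperature, Kinase-Glo Plus luminescence was read, normalized and curve-fitted.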
Giardia FBPA inh – inhibitors of Giardia lamblia fructose-1,6-bisphosphate aldolase. purified Giardia FBPA. Potency, µM (series often up to 59.6 µM), for the others: top-dose activity, negative = inhibition, most hits filed as inhibitors. AID 2451. hit rate 0.71% among 290,000; also: potency is read from the fitted curve at half-maximal effect; % is scaled to controls: 0 for no effect and ±100 for the full control effect; nearly all actives have a fitted effect of over 55% in size
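40 nM FBPA preincubated 10 min at RT with compound (up to 57.5 uM final), then substrate plus GAPDH/TPI/NAD/arsenate coupling and diaphorase/resazurin added. Fluorescence read after 20 min at RT, 525/598 nm.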
LmPK inhibitor – blocks Leishmania mexicana pyruvate kinase activity; Q27686; purified LmPK, Kinase-Glo ATP luminescence, 1 h; Potency, µM (titrated, usually from 57.5 µM), without a hit: at the highest dose activity change, negative = inhibition, most hits filed as inhibitors; hit rate 0.37% among 290,000; AID 1721; also: potency is read from the fitted curve at half-maximal effect; % is scaled to controls: 0 for no effect and ±100 for the full control effect
Target sequence (Q27686 whole entry, looked up): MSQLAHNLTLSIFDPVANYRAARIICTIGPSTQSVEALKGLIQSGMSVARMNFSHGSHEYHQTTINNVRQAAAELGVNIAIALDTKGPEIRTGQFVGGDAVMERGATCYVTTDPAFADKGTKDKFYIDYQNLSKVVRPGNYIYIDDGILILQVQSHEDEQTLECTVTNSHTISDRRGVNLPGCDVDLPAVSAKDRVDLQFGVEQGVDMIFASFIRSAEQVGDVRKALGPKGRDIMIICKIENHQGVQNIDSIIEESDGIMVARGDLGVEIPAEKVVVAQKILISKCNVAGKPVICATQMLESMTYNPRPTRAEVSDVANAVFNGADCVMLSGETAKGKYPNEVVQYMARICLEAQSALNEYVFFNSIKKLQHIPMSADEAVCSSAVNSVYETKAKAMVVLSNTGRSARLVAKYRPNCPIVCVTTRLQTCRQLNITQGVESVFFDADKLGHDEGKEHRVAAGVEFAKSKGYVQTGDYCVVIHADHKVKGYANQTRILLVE
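0.1 nM LmPK, 0.5 mM PEP, 0.1 mM ADP; 50 mM imidazole pH 7.2, 7 mM MgCl2, 50 mM KCl; 1 h RT. Kinase-Glo luminescence readout, normalized to no-enzyme (full inhibition) and uninhibited wells.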
CHX counter – affects cycloheximide protein synthesis inhibition readout, counter-screen. hit rate 12% among 300,000. max response, %. cell reporter, cycloheximide protein synthesis inhibition counterscreen; in the data active = max response mostly above about 13%, no sharp cut-off; inactive = mostly below about 14%; also: read at 38.3 µM for the half of the compounds with a filed dose; 0% is about no effect
RE007 growth inh – less growth of the S. pombe RE007 Vpr strain | S. pombe RE007 Vpr strain, BacTiter-Glo ATP luminescence, 24 h | Potency, µM (top dose mostly 92.2 µM), for the others: at the top dose activity change, negative = less growth, actives largely listed as inhibitors | hit rate 0.21% among 360,000; active = well fitted falling curve with a large enough effect; also: potency is read from the fitted curve at half-maximal effect; % is scaled to controls: 0 for no effect and ±100 for the full control effect; nearly all actives have a fitted effect of over 50% in size
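Fission yeast strain RE007, carrying one chromosomally integrated HIV-1 vpr copy, was seeded at OD 0.01 in PMG+AL medium with 23 nL pinned compound. After 24 h at 30 °C and 99% humidity, viability was read by BacTiter-Glo luminescence.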
* marks the source's active call; other numbers are inactive results; ? = inconclusive; nt = no result given. Unless noted, calls follow the shape of the dose curve; as a rule, active = well fitted curve in the direction sought with a large enough effect; inconclusive = small, poorly fitted or top-dose-only effect, or another doubt; inactive = no such curve, though single readings can be large; an effect the other way counts as inactive or inconclusive.

SMILES	Shiga toxin inh	Tb PYK inh	Giardia FBPA inh	LmPK inhibitor	CHX counter	RE007 growth inh
O=C(N/N=C/c1ccc(Br)o1)c1ccc2c(c1)OCCO2	101*	-10%	-14%	-7%	57*	-22%
COc1ccc(NC(=O)Cn2c(=O)n(-c3cccc(C(F)(F)F)c3)c(=O)c3sccc32)cc1	nt	3%	nt	nt	nt	nt
COCCn1c(C)cc(C(=O)Cn2nc(C(=O)O)c3ccccc3c2=O)c1C	20	-5%	-1%	0%	17	2%
O=C(N/N=C/c1ccc2c(c1)OCO2)c1ccc(NS(=O)(=O)c2cccs2)cc1	81*	-8%	4%	-5%	24*	7%
CNC(=O)c1cnn(-c2nc(-c3ccc(OC)cc3)cs2)c1C(F)(F)F	-6	4%	2%	-1%	7	3%
CC(C)n1nnnc1SCC(=O)NCCc1ccccc1	30	-1%	2%	-3%	16*	9%
Cc1c(F)c(N2CCNC(C)C2)cc2c1c(=O)c(C(=O)O)cn2C1CC1 (configuration not stated)	nt	-8%	nt	nt	nt	nt
c1ccc(CSc2ncnc3sccc23)cc1	52*	2%	5%	-1%	14	-7%
CCSc1nc(N)c2c3c(sc2n1)CN(C)CC3	-2	nt	-17%	-2%	-2	nt
CCCCCc1ccc2cc(C#N)ccc2n1	nt	-2%	nt	nt	nt	-7%
O/N=C/c1ccccc1OCc1ccccc1F	38*	-2%	5%	2%	26*	?
CCN1C(=S)SC(=O)C1=C1C=C(C)N(CCO)C(C)=C1	125*	6%	-24%	5%	71*	15%
